Experiment [1] in a line: qHTS assay to identify small molecule agonists of the estrogen receptor alpha (ER-alpha) signaling pathway in the presence of an antagonist - cell viability counter screen (AID 1259386).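 Note: series mostly up to about 92 µM; cells exposed to compounds for 22 h at 37 °C before the viability read; nearly all actives have a fitted effect of over 30% in size.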 Summed up:
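Cells are starved of estrogens for 5 days in charcoal-stripped serum, seeded for 24hr and co-treated with ICI-182,780 (10.0nM final) and test compounds. After 22hr at 37C, viability is read as CellTiter-Fluor fluorescence.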
A general note: Quantitative high-throughput screening tests each substance at several concentrations.

Experiment [2] addresses Progesterone receptor (Homo sapiens) (UniProt P06401). Description: qHTS assay to identify small molecule agonists of the progesterone receptor (PR) signaling pathway (AID 1346784; calls by dose curve; note: nearly all actives have a fitted effect of over 30% in size). Summed up: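 Using charcoal-stripped serum (2%) to limit endogenous steroids, PR-UAS-bla HEK 293T cells received compounds for 16 hr at 37C after 6 hr plating; beta-lactamase FRET fluorescence was recorded following 2 hr substrate loading at room temperature.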

The target is the same in experiment [3]. Put plainly: qHTS assay to identify small molecule antagonists of the progesterone receptor (PR) signaling pathway (AID 1346795; active = well fitted inhibition curve with a large enough effect in the signal ratio in the repeat runs, not every such curve was filed as active; the % refers to the signal ratio; note: potency is the fitted concentration of half-maximal effect). Summed up:
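Inhibition of R5020-induced (1 nM final) beta-lactamase reporter signal in PR-UAS-bla HEK293T cells was scored by FRET fluorescence after overnight (16 hr) compound treatment.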

Experiment [4] is described as follows: qHTS assay to identify small molecule antagonists of the progesterone receptor (PR) signaling pathway - cell viability counter screen (AID 1346798). Note: series mostly up to about 92 µM; nearly all actives have a fitted effect of over 50% in size. Summed up:
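ATP content as viability readout: CellTiter-Glo luminescence, 30 min room temperature, in PR-UAS-bla HEK293T cells after 16 hr compound/R5020 treatment at 37C and 5% CO2.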

Experiment [5] is described as follows: qHTS assay to identify small molecule agonists of the progesterone receptor (PR) signaling pathway - cell viability counter screen (AID 1346799; calls by dose curve; note: nearly all actives have a fitted effect of over 45% in size). Summed up: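 Cytotoxicity in PR-bla HEK293T cells: 16 h compound, 37C; CellTiter-Glo added post-FRET read; luminescence after 30 min RT.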
A short description of experiment [6]: qHTS assay to identify small molecule antagonists of the TGF-beta/Smad signaling pathway - cell viability counter screen (AID 1346824). Note: nearly all actives have a fitted effect of over 50% in size. Summed up:
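Cytotoxicity counter-screen run in the same wells as the beta-lactamase Smad reporter read: CellTiter-Glo luminescence after 30 min at room temperature. HEK 293T SBE-bla cells had 5 hr compound exposure at 37 C with TGF-beta1 (0.25 ng/mL stock).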

The nature of experiment [7]: qHTS assay to identify small molecule agonists of the TGF-beta/Smad signaling pathway - cell viability counter screen (AID 1346829). Note: top concentration of the series differs between compounds; nearly all actives have a fitted effect of over 45% in size. Summed up:
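Compound-treated SBE-bla HEK 293T cells (5 hr, 37 C) were assessed for viability with CellTiter-Glo in parallel with the reporter read.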

Experiment [8] is described as follows: qHTS assay to identify small molecule agonists of the TGF-beta/Smad signaling pathway (AID 1346859; active = well fitted activation curve with a large enough effect in the signal ratio in the repeat runs, not every such curve was filed as active; the % refers to the signal ratio; note: series mostly up to about 77 µM). Summed up: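 Stable Smad binding element-beta-lactamase HEK 293T cells; 5 hr compound exposure at 37 C under 5% CO2; 2 hr room-temperature substrate step; fluorescence excited at 405 nm, collected at 460 nm and 530 nm.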
The target of experiment [9] is Thyrotropin-releasing hormone receptor (Homo sapiens) (UniProt P34981). Put plainly: qHTS assay to identify small molecule antagonists of the thyrotropin-releasing hormone receptor (TRHR) signaling pathway (AID 1346877; active = well fitted inhibition curve with a large enough effect in the repeat runs, not every such curve was filed as active; note: series mostly up to about 51 µM). Summed up:
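Cells (TRHR-HEK293) are plated and kept 18 h at 37 °C/5% CO2. A calcium-sensitive dye is added for 2 h, compound follows for 5 min at room temperature, and TRH is then given at 1 nM final.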

Experiment [10] shares this target. Put plainly: qHTS assay to identify small molecule agonists of the thyrotropin-releasing hormone receptor (TRHR) signaling pathway (AID 1346891; calls by dose curve;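 note: HEK293 cells expressing TRHR with calcium dye readout; series mostly up to about 58 µM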). Summed up:
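In 1536-format, 1500 TRHR-Hek293 cells per well grew 18 h, took up calcium dye for 2 h at 37 °C, received compound, and were read kinetically; 15-point titrations, triplicates.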

The nature of experiment [11]: Human pregnane X receptor (PXR) small molecule agonists, qHTS cell viability counter screen (AID 1346977). Note: nearly all actives have a fitted effect of over 50% in size. Summed up:
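Readout is CellTiter-Fluor fluorescence from PXR-Luc HepG2 cells. Plated cells rested 5hr, then were treated with compounds for 24hr at 37C and 5% CO2, with reagent present during the last hour.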

Experiment [12] is described as follows: Caspase-3/7 induction in HepG2 cells by small molecules, qHTS assay (AID 1346978). Note: nearly all actives have a fitted effect of over 15% in size. Summed up:
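Caspase-3/7 induction was measured by Caspase-Glo 3/7 luminescence (30 min, room temperature) after a 17 hr compound exposure of wild-type HepG2 cells seeded at 2,000 per well and pre-incubated 5 hr.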

The nature of experiment [13]: Caspase-3/7 induction in CHO-K1 cells by small molecules, qHTS cell viability counter screen (AID 1346979). Note: nearly all actives have a fitted effect of over 35% in size. Summed up:
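To flag cytotoxic compounds, treated CHO-K1 wild-type cells were given CellTiter-Fluor at 16hr and read fluorescently after 1hr at 37C; the caspase-3/7 luminescence was measured in these same wells.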

Experiment [14] is described as follows: Caspase-3/7 induction in CHO-K1 cells by small molecules, qHTS assay (AID 1346980). Note: nearly all actives have a fitted effect of over 15% in size. Summed up: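 Luminescent Caspase-Glo 3/7 read (30min, room temperature) quantified apoptosis induction. Cells were wild-type CHO-K1, treated with compound for 17hr at 37 C and 5% CO2.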
Experiment [15] is described as follows: Caspase-3/7 induction in HepG2 cells by small molecules, qHTS cell viability counter screen (AID 1346981). Note: series mostly up to about 92 µM; nearly all actives have a fitted effect of over 30% in size. Summed up:
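Steps: seed 2,000 HepG2 cells per well; incubate 5 hr at 37 C; pin-add compounds in DMSO; incubate 16 hr; add CellTiter-Fluor; after 1 hr at 37 C and 5% CO2, read fluorescence.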

For experiment [16], the target named is Nuclear receptor subfamily 1 group I member 2 (Homo sapiens) (UniProt O75469). Put plainly: Human pregnane X receptor (PXR) small molecule agonists, qHTS assay (AID 1346982). Note: nearly all actives have a fitted effect of over 35% in size. Note: potency is the fitted concentration of half-maximal effect. Summed up:
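Agonist mode qHTS: PXR-Luc HepG2 cells plated 5 hr before DMSO-dissolved compounds were pinned in, cultured 24 hr at 37 C, 5% CO2; ONE-Glo luminescence readout.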

The target of experiment [17] is Cytochrome P450 2D6 (Homo sapiens) (UniProt P10635). Description: Cytochrome P450 Family 2 Subfamily D Member 6 (CYP2D6) small molecule antagonists: luciferase reporter qHTS assay (AID 1671196). Note: series mostly up to about 120 µM; nearly all actives have a fitted effect of over 50% in size. Summed up:
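P450-Glo format: CYP2D6 converts a proluciferin substrate to luciferin in an NADPH-driven reaction lasting 1 h at room temperature. Light output, proportional to CYP2D6 activity, reflects interference by test chemicals.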

For experiment [18], the target named is Nuclear receptor subfamily 1 group I member 2 (Rattus norvegicus) (UniProt Q9R1A7). Put plainly: Rat pregnane X receptor (rPXR) activation by small molecules, qHTS assay (AID 1346983). Note: nearly all actives have a fitted effect of over 20% in size. The following applies: rPXR luciferase reporter cells, One-Glo luminescence, 24 h; max activation: active compounds read high. Summed up:
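Luminescent readout (One-Glo luciferase, 30 min room temperature) followed 24 hr compound treatment at 37 C of rPXR cells plated 2,000 per well and preincubated 5hr; qHTS format with compounds delivered in DMSO.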

SMILES strings stand for the structures. Unmarked numbers belong to inactive results. Results filed as inconclusive are left out. Activity calls are given as the source filed them. Unless noted, calls come from the whole dose curve; as a rule, active = well fitted curve in the direction sought with a large enough effect in the repeat runs; inconclusive = weak or mixed curves; inactive = no such curve, though single readings can be large; an effect the other way counts as inactive or inconclusive.
% is set by controls: 0 for no effect and ±100 for the full control effect.

Sequence of Cytochrome P450 2D6 (Homo sapiens) (P10635 whole entry, looked up): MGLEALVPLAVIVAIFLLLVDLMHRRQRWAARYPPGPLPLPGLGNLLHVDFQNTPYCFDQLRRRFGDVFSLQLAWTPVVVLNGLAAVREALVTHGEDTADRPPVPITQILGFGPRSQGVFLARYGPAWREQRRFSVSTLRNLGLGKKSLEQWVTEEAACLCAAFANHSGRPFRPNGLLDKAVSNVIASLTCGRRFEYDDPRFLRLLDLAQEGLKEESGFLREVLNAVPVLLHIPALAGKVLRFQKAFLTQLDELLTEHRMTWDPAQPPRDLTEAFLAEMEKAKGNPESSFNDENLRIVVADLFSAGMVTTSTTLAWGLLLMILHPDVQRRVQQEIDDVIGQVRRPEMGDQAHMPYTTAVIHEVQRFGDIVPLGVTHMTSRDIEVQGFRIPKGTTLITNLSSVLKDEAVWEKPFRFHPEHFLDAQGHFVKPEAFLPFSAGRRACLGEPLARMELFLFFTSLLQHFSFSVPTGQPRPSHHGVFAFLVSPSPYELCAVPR
Sequence of Nuclear receptor subfamily 1 group I member 2 (Homo sapiens) (O75469 whole entry, looked up): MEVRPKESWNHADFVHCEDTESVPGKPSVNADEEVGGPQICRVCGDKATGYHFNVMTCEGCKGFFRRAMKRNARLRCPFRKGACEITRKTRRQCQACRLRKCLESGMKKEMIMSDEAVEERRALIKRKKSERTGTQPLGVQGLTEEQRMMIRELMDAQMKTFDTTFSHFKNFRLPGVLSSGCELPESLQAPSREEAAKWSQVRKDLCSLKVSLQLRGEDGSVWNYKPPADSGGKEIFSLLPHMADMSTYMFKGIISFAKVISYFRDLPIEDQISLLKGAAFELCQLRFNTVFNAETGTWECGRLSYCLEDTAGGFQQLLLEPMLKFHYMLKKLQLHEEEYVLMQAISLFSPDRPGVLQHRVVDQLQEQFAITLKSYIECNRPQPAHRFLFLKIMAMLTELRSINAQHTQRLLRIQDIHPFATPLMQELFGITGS
Sequence of Thyrotropin-releasing hormone receptor (Homo sapiens) (P34981 whole entry, looked up): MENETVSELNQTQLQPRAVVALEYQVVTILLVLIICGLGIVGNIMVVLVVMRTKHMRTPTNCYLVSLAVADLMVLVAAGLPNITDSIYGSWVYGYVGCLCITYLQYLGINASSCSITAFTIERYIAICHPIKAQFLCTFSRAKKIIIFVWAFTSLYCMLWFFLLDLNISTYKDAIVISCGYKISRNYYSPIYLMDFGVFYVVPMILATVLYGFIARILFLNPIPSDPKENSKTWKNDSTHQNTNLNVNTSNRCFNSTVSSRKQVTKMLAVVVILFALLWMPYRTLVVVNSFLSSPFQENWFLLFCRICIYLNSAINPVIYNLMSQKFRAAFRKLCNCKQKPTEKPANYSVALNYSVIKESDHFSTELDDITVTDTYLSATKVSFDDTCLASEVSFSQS
Sequence of Progesterone receptor (Homo sapiens) (P06401 whole entry, looked up): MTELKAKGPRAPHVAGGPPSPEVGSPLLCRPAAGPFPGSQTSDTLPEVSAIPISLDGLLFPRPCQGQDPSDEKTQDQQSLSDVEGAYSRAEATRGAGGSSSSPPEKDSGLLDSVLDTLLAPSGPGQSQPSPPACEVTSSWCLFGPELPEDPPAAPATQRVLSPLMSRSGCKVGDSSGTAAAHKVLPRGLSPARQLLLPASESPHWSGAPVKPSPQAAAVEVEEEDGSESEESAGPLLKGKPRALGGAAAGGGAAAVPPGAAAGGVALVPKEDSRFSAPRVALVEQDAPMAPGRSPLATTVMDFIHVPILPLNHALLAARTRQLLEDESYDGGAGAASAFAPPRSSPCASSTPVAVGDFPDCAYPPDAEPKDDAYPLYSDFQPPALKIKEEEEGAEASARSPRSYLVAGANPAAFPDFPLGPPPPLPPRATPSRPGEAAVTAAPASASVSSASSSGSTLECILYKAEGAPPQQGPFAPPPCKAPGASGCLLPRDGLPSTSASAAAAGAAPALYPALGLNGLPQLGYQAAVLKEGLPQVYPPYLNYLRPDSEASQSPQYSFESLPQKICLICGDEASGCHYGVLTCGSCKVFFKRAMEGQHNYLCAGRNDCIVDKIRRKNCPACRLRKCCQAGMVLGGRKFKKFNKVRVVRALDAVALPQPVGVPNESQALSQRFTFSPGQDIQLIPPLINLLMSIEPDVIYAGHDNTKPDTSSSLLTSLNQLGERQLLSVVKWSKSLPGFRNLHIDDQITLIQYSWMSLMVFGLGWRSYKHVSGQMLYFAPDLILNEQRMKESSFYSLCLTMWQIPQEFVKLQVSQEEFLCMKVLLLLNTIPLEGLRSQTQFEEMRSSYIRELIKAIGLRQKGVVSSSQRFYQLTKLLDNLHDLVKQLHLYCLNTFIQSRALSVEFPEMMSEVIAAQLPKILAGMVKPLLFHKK
Sequence of Nuclear receptor subfamily 1 group I member 2 (Rattus norvegicus) (Q9R1A7 whole entry, looked up): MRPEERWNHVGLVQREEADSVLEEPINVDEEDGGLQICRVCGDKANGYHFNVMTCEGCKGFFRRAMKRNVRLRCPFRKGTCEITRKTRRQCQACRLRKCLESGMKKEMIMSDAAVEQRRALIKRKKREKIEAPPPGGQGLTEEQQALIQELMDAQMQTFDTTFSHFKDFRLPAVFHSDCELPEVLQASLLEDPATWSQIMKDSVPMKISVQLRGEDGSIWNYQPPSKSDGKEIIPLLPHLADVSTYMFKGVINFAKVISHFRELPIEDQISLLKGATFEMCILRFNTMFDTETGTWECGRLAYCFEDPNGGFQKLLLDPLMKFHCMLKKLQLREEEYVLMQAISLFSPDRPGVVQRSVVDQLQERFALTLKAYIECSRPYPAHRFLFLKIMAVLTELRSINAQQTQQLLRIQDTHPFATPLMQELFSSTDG

With `CCOC(=O)CC(C)C`, the Potency result in experiment [1], in [3], in experiment [4], in [5], in experiment [6] and in experiment [7] was “inactive” in each case. Also, the Potency result in [10], in experiment [11], in experiment [13], in experiment [14], in experiment [15] and in experiment [16] was “inactive” throughout. Further, the Potency result in experiment [17] is “inactive”. For the same compound, the compound was classed as inactive in experiment [2], in experiment [8], in experiment [9] and in experiment [12].

On to `CCN(CCO)CCCC(C)Nc1ccnc2cc(Cl)ccc12` (stereo not given), for which the activity change, negative = cytotoxicity in experiment [1] was -3.53% [at 8.39 µM]; in [4], -13% [at 8.39 µM]; in [5], -10.8% [at 8.39 µM]; in experiment [7] it was 2.66% [at 6.97 µM]; in experiment [11] it was 4.23% [at 8.39 µM]; in experiment [13] it was 0.797% [at 8.39 µM]. The activity change, negative = cytotoxicity in experiment [15] was 3.29% [at 8.39 µM]. For the same compound, the activation in experiment [2] is -0.495% [at 8.39 µM]; in [8], -1.21% [at 6.97 µM]; in [10], 0.0624% [at 5.23 µM]. Moreover, the activity change, negative = inhibition in experiment [3] is 1.96% [at 8.39 µM]. Further, the viability change, negative = cytotoxic in experiment [6] is -17% [at 6.97 µM]. Further, the activity, negative = inhibition in experiment [9] was 0.0536% [at 4.65 µM]. For the same compound, the caspase activation in experiment [12] is 0.0326% [at 8.39 µM]. In addition, in [14], the caspase-3/7 activation was -0.893% [at 8.39 µM]. Besides, the max activation in experiment [18] is -3.7%.

Turning to `CCCCCCCCCCCCCCCC(=O)OC/C=C(C)/C=C/C=C(C)/C=C/C1=C(C)CCCC1(C)C`, the Potency result in [1], in [3], in experiment [4], in [5], in experiment [6] and in experiment [7] was “inactive” each time. In addition, the Potency entry in experiment [10], in experiment [11], in experiment [13], in experiment [14], in experiment [15] and in experiment [17] was “inactive” each time. The result in experiment [2], in experiment [8], in [9] and in [12] was inactive. In addition, in experiment [16], the Potency was 24.3 µM (active).

As for `OCCC1CCCCN1` (stereo not given), the Potency entry in experiment [1], in [3], in experiment [4], in experiment [5], in experiment [6] and in experiment [7] was “inactive” throughout. In addition, the Potency entry in experiment [11], in [14] and in experiment [16] was “inactive” throughout. The result in experiment [2] and in [8] was inactive.

Turning to `CC(C)CCCCCCOC(=O)c1ccc(C(=O)OCCCCCCC(C)C)c(C(=O)OCCCCCCC(C)C)c1`, the Potency entry in experiment [1], in experiment [3], in experiment [4], in experiment [5], in [6] and in experiment [7] was “inactive” throughout. In addition, the Potency result in experiment [10], in [11], in experiment [13], in experiment [14], in [15] and in [16] was “inactive” throughout. For the same compound, in [17], the Potency entry was “inactive”. The compound was classed as inactive in [2], in experiment [8] and in experiment [9].

Consider `CCCCOC(=O)c1ccccc1C(=O)OCC(CC)CCCC` (stereo not given), for which the Potency entry in experiment [1], in experiment [4], in [5], in [6], in experiment [7] and in [10] was “inactive” in each case. The Potency entry in experiment [11], in experiment [13], in experiment [14], in experiment [15], in experiment [16] and in [17] was “inactive” throughout. Further, the call in experiment [2], in experiment [8], in experiment [9] and in [12] was inactive. Besides, the Potency in [3] was 48.6 µM (active).

As for `COc1cc(C(C)(C)C)c(O)c(C(C)(C)C)c1`, the Potency entry in [1], in [3], in experiment [4], in [5], in experiment [6] and in [7] was “inactive” each time. Besides, the Potency entry in experiment [10], in experiment [11], in experiment [13], in experiment [14], in experiment [15] and in experiment [16] was “inactive” throughout. The Potency entry in experiment [17] is “inactive”. In addition, the result in [2], in [8] and in experiment [9] was inactive.

For `CCCCCCCCC(CO)CCCCCC` (stereo not given), the Potency result in experiment [1], in experiment [3], in experiment [4], in [5], in [6] and in experiment [7] was “inactive” each time. Moreover, the Potency result in experiment [11], in experiment [13], in experiment [14], in experiment [15], in experiment [16] and in experiment [17] was “inactive” each time. In addition, the outcome in experiment [2], in experiment [8] and in experiment [12] was inactive.

The record behind these values is PubChem BioAssay (Tox21).
